Sampled rows, rich in hits. Any-hit rate of the full collection: about 3.1%.
PTAP TSG101 blk: blocks PTAP/TSG101 interaction to inhibit HIV-1 budding; Q99816; Fluorescence polarization, FITC-PTAP peptide / Tsg101 binding; Potency, µM (doses to about 115 µM), inactives show at the highest dose activity change, negative = inhibition, hits mostly inhibitors; 340,000 tested, under 10 active; active = well fitted inhibition curve with a large enough effect in the main read-out, with a control signal flat, not every such curve was filed as active; inconclusive = small, poorly fitted or top-dose-only effect, or effect the other way, or a change in a side signal; inactive = no such curve, though single readings can be large or run the other way; also: potency is read from the fitted curve at half-maximal effect; % of control where 0% means no effect
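FP read-out: FITC-PTAP peptide, 50 nM final, binding Tsg101 binding domain, 10 uM final; 20 min, r.t.; 10 mM HEPES pH 7.5, 0.15 M NaCl, 0.01% Tween 20, 3 mM EDTA, 0.1 mM TCEP.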
PLK1 PBD inh: inhibitors of human PLK1 polo-box domain binding. P53350. Plk1 PBD binding of FITC phosphopeptide, fluorescence polarization. Potency, µM, for the others: max response, negative = inhibition, usual class: inhibitors. 2.8% of 360,000 active. AID 720504; also: potency is read from the fitted curve at half-maximal effect; series mostly up to about 57 µM; % is scaled to controls: 0 for no effect and ±100 for the full control effect; nearly all actives have a fitted effect of over 65% in size
Target sequence (P53350 whole entry, looked up, the tested form may be a part): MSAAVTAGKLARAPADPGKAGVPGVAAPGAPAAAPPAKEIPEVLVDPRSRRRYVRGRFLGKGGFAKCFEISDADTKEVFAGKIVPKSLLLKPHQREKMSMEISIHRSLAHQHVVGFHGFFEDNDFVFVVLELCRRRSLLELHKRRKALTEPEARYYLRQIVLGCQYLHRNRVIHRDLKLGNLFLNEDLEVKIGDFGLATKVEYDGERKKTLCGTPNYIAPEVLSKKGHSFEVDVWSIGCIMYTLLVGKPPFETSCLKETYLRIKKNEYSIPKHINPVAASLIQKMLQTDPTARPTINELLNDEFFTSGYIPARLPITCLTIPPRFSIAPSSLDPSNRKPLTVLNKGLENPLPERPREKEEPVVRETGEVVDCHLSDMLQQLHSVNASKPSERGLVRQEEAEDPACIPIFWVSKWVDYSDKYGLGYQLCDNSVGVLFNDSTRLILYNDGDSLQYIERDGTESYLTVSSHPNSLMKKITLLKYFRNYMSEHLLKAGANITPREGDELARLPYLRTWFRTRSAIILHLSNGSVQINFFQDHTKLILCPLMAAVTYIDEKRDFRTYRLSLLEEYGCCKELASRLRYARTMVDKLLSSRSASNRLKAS
TSHR antagonist: human thyrotropin receptor antagonism. P16473. TSHR-expressing cells, TSH-stimulated cAMP HTRF, 2 h; active compounds read low. activity change, negative = inhibition, % at 11.5 µM. 0.2% of 330,000 active. AID 504810;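 active = activity change below a set negative limit, meaning inhibition stronger than a set level, cut at about -70% in these data; inconclusive = activity change between two set negative limits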; also: % is scaled to controls: 0 for no effect and ±100 for the full control effect
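Inhibition of cAMP made by TSHR-expressing cells under TSH stimulation (4nM final, EC80; 2 h, 37 deg C) is quantified with a one-step lysis HTRF kit, anti-cAMP cryptate versus cAMP-d2.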
VDR inhibitor: blocks the human vitamin D receptor. P11473. VDR-SRC2-3 peptide fluorescence polarization, 2 h. Potency, µM, for inactives: max response, negative = inhibition, hits mostly inhibitors. 0.93% of 400,000 active. AID 504847; also: potency is read from the fitted curve at half-maximal effect; % is scaled to controls: 0 for no effect and ±100 for the full control effect
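Fluorescence polarization assay measuring small-molecule disruption of VDR binding to the coregulator peptide SRC2-3. Compounds were pin-transferred (23 nl) into the reagent mix and incubated 2 h at room temperature before reading.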
uPA generation: blocks generation of uPA at the cell surface. cell surface uPA generation assay, qHTS. AID 540303. Potency, µM (titrated, usually from 38.3 µM), without a hit: top-dose activity change, negative = inhibition, most hits filed as inhibitors. 0.31% of 330,000 active; active = well fitted inhibition curve with a large enough effect; inconclusive = small, poorly fitted or top-dose-only effect; inactive = no such curve, though single readings can be large or run the other way; tested in mouse RAW 264.7 cells; also: potency is read from the fitted curve at half-maximal effect; % is scaled to controls: 0 for no effect and ±100 for the full control effect; nearly all actives have a fitted effect of over 55% in size
The depositor's hits bear a star; ? = inconclusive; / = not tested or not shown. Unless noted, calls follow the shape of the dose curve; as a rule, active = well fitted curve in the direction sought with a large enough effect; inconclusive = small, poorly fitted or top-dose-only effect, or another doubt; inactive = no such curve, though single readings can be large; an effect the other way counts as inactive or inconclusive.

SMILES	PTAP TSG101 blk	PLK1 PBD inh	TSHR antagonist	VDR inhibitor	uPA generation
CCCCCC(CC(=O)O)C(=O)O (stereo not drawn)	/	/	/	-3%	/
O=c1c2cc([N+](=O)[O-])cc([N+](=O)[O-])c2[nH]n1-c1ccccc1	-6%	-9%	-10	-11%	-10%
Cc1noc(C)c1-c1ccc2ncnc(NC3CCNCC3)c2c1	/	/	/	45µM*	/
O=[N+]([O-])c1cccc(SSc2cccc([N+](=O)[O-])c2)c1	-1%	0.38µM*	/	4µM*	-9%
O=C1c2ccccc2C(=O)N1c1nccs1	1%	7%	/	-2%	-1%
O/C(=C\c1ccc2ccccc2n1)c1ccncc1	9%	0%	-6	1%	?
Cn1c(=O)n(CCCc2ccccc2)c(=O)c2c1nc1n2CCN1c1ccccc1	/	/	/	3%	/
CCn1c2ccccc2c2cc(NC(=O)c3cc(OC)cc(OC)c3)ccc21	2%	-11%	-4	6%	2.2µM*
O=C(CCl)Nc1cc(-c2ccccc2)nn1-c1ccccc1	0%	-17%	-10	-12%	/
CCOc1ccccc1C1CC(=O)NC(C)=C1C(=O)OC1CCCCCC1 (stereo not drawn)	/	/	/	-22%	/
Cc1ccc(C)c(NC(=O)C2CCCN(c3nc4ccccc4s3)C2)c1 (stereo not drawn)	/	/	/	9%	/
C=CC[C@H]1CC(Cc2ccccc2)=C[C@H](CC=C)N1	-3%	24µM*	0	?	-5%
COc1ccccc1-c1noc(-c2cc(OC)c(OC)c(OC)c2)n1	-7%	8.4µM*	-25	?	-4%
CCC1=NN(C(=O)c2ccccc2Br)C(O)(c2ccc(Br)cc2)C1 (stereo not drawn)	-1%	-12%	15	-12%	-10%
Cc1ccc(N=Cc2cc(Cc3ccccc3Cl)cc([N+](=O)[O-])c2O)c(O)c1	14%	?	-40	-14%	8.9µM*
O=C(COc1ccccc1F)Nc1cc(S(=O)(=O)Nc2cccc(Cl)c2)ccc1O	-1%	24µM*	-35	-19%	12%
COc1ccc(Cl)cc1NC(=S)Nc1ccccc1C	-1%	11µM*	-9	?	6%
CN(C(=O)CSc1nc(-c2ccccc2)c(-c2ccccc2)o1)C1CCS(=O)(=O)C1 (stereo not drawn)	-8%	30µM*	-2	-2%	1%
Fc1ccc(-c2nc(Nc3ccc(F)c(Cl)c3)nc3c2COc2ccccc2-3)cc1	/	/	/	-6%	/
CCC(=O)OCCNc1cc(SCCC(=O)OC)c2nonc2c1[N+](=O)[O-]	-7%	?	-5	?	4%
COc1cc(C(=S)N2CCCC2)cc(Cl)c1OCC(=O)Nc1ccc(C)cc1C	-5%	8.4µM*	-2	?	-4%
Cc1ccc(C(=O)Nc2ccccc2C(=O)O)cc1S(=O)(=O)N1CCCCCC1	/	/	/	2%	/
COc1ccc(OC)c(NC(=O)c2c(C)oc3ncnc(N4CCOCC4)c23)c1	/	/	/	12%	/
CCOC(=O)c1c(S(=O)(=O)NCC(=O)Nc2cccc(C)c2C)c(C)n(C)c1C	-5%	-4%	-112*	-1%	4%
COc1ccc(N(C(=O)CNC(=O)c2ccco2)C(C(=O)NC2CCCCC2)c2ccco2)cc1 (stereo not drawn)	-4%	2%	-8	2%	-9%
SMILES	PTAP TSG101 blk	PLK1 PBD inh	TSHR antagonist	VDR inhibitor	uPA generation
O=C(c1ccncc1)N1CCC[C@@]2(CCN(c3cccc(-c4ccccc4)c3)C2)C1	/	/	/	40µM*	/
COc1cc(OC)cc(-c2nc(-c3ccccc3OC)no2)c1	-2%	27µM*	27	-22%	4%
O=C(Cn1c(=O)n(Cc2ccccc2)c(=O)c2sc3ccccc3c21)Nc1ccc(F)cc1	/	/	/	-14%	/
CNc1nc(-c2cccc(NS(C)(=O)=O)c2)nc2ccccc12	/	/	/	45µM*	/
CC1(C)Cc2c(sc3nn[nH]c(=O)c23)CO1	-4%	?	2	-1%	7%
O=C(COC(=O)c1cc(-c2ccco2)nc2ccccc12)NCc1ccccc1	0%	-16%	-5	-11%	0%
CC1(C)CC[C@]2(C(=O)n3ccnc3)CC[C@]3(C)[C@H](C(=O)C=C4[C@@]5(C)C=C(C#N)C(=O)C(C)(C)[C@@H]5CC[C@]43C)[C@@H]2C1	-3%	1.7µM*	/	45µM*	-9%
O=C(O)COc1ccccc1C1C2C(=O)N(c3ccc(F)cc3)C(=O)C2ON1c1ccccc1 (stereo not drawn)	-6%	27µM*	0	2%	-1%
CNC(=O)COC(=O)c1cc(-c2ccco2)nc2ccccc12	2%	24µM*	0	?	12%
Nc1ncnc2nc(Cl)[nH]c12	/	/	/	-7%	/
CC(=O)c1cc(-c2ccccc2)n(CC(=O)NCc2ccccc2C)c1C	/	/	/	1%	/
COc1cc(Br)c(C(=O)c2nccc3cc(OC)c(OC)cc23)cc1OC	-2%	6µM*	-29	-18%	0%
CC[C@@]1(c2cccc(C)c2)C(=O)N(C(=O)OC)N1C(=O)OC	0%	9.5µM*	12	?	3%
Cc1ccccc1C=O	-1%	-2%	-18	16%	-2%
CC1CC(C)CN(C(=O)CCNS(=O)(=O)c2ccc3c(c2)CCC(=O)N3)C1 (stereo not drawn)	-2%	6%	2	-14%	-2%
Nc1c(S(=O)(=O)O)cc(Nc2cccc3ccccc23)c2c1C(=O)c1ccccc1C2=O	/	/	/	35µM*	/
CCOC(=O)c1c(C)[nH]c(CCC(=O)NCc2ccccc2Cl)c1C	/	/	/	12%	/
CC1CCN(C(=O)c2ccc(S(=O)(=O)Cc3ccccc3F)c([N+](=O)[O-])c2)CC1	-11%	-13%	-4	1%	-6%
Cc1cnc(CNc2cc(-c3ccoc3)ncn2)cn1	/	/	/	45µM*	/
CCOc1nc(-c2ccccc2)c2cc(C)ccc2n1	-1%	3%	-6	-22%	-17%
COc1cc(/C=C2/C(=N)N3C(=NC2=O)SN=C3S(C)(=O)=O)ccc1OS(=O)(=O)c1ccc(C)cc1	-5%	27µM*	-8	?	?
O=C(CN1C(=O)COc2ccc(S(=O)(=O)N3CCOCC3)cc21)N1CCN(c2ccccc2F)CC1	/	/	/	-5%	/
C=CCNc1nc(-c2cc3ccccc3o2)cs1	-10%	-19%	2	-5%	-2%
Cc1cccc(NC(=S)NNc2cccc(Cl)c2)c1	-2%	27µM*	-5	28µM*	-7%
COc1cc(/C=C/c2nc3cc(Cl)ccc3c(=O)n2-c2cccc(C(F)(F)F)c2)cc(OC)c1OC	/	/	/	12%	/
Cc1c(N=Nc2ccc(O)cc2)c(=O)n(-c2ccccc2)n1C	0%	-6%	13	-2%	-9%
CC(=O)Nc1ccc(C2=NN(C)C(=NCc3ccccc3)SC2)cc1	0%	30µM*	-10	-16%	-3%
O=C(O)COc1ccc2c(c1)O/C(=C\c1cccs1)C2=O	-1%	-11%	-8	0%	-3%
CCn1nc(C(=O)OCC(=O)Nc2nc(-c3ccc(OC)cc3)cs2)c2ccccc2c1=O	-8%	27µM*	-25	-6%	-15%

Screening data (PubChem BioAssay)
